The results in this text go back to PubChem BioAssay AID2314 (National Center for Advancing Translational Sciences (NCATS), 2010).

Values joined by “and” are separate entries in the source; they are usually repeats but may differ in a detail not shown here. Identical values can stand only once. The campaign covered roughly 300,000 compounds. About 37,000 (12%) were called active. The sample holds actives, similar compounds and a random draw of the others, so the mix is not that of the screen. Rule as the data show it: active = max response mostly above about 13% (no sharp cut-off); inactive = mostly below about 14%.

A short description of this assay: Cycloheximide Counterscreen for Small Molecule Inhibitors of Shiga Toxin. Also: read at 38.3 µM for the half of the compounds with a filed dose; 0% is about no effect. The settings on record: cell reporter, cycloheximide protein synthesis inhibition counterscreen; stronger effect = higher value.
`Cc1ccc2cc(CCNC(=O)c3c(-c4ccccc4Cl)noc3C)c(=O)[nH]c2c1`: the max response is -3.51% (inactive). As for `CCOC(=O)c1cccc(NC(=O)CN2C(=O)C3CC=CCC3C2=O)c1` (configuration not stated), the max response is -0.226% (inactive). With `CN1CCN(C(=O)c2ccccc2NC(=O)COc2ccccc2Cl)CC1`, the max response was 16.7% (inactive). On to `CCn1nc(C)c(CNC(=O)C2CCC(=O)N(Cc3cccc(F)c3)C2)c1C` (configuration not stated), for which the max response is -0.425% (inactive).

With `COc1ccc(N=Cc2c(O)[nH]c3ccccc23)cc1OC`, the max response was 43.7% (active). With `Cc1nn(C(C)(C)C)c(OC(=O)CC(C)C)c1S(=O)(=O)c1ccccc1` the figure was 9.13% (inactive); with `Cc1ccc(C(=O)N/N=C\c2cc(Br)c(Br)o2)cn1`, 3.37% (inactive); with `CCN1C(=S)N[C@@H](CCc2ccccc2)[C@H](C(=O)OC)[C@H]1C`, -1.59% (inactive) and -1.62% (inactive). Under `COc1ccc(/C=C(\NC(=O)c2ccccc2)C(=O)NCCN2CCOCC2)cc1OC` stands -1.94% (inactive).

On to `COc1ccc(S(=O)(=O)/N=C2\C=C(NS(=O)(=O)c3ccccc3)C(=O)c3ccccc32)cc1`, for which the max response is 13.7% (inactive).

On to `O=C(CSc1nnc(-c2ccco2)n1CC1CCCO1)c1ccccc1` (configuration not stated), for which the max response is 8.39% (inactive). As for `O=C(COC(=O)/C=C/c1ccc(S(=O)(=O)N2CCCCCC2)cc1)NCc1ccccc1Cl`, the max response is 0.471% (inactive).

Take `COc1ccc(Cl)cc1C(=O)NCc1cn(C)nc1C`: the max response is -4.09% (inactive). Under `CCCCC1(C(=O)OCC)NC(c2ccc(O)cc2)C2C(=O)N(c3ccccc3)C(=O)C21` (configuration not stated) stands -1.77% (inactive); under `CCC(=O)NC(=Nc1nc2ccccc2s1)NC(=O)CC`, 28.7% (active); under `CCN(c1ccccc1)S(=O)(=O)c1ccc(NC(=O)C(C)(C)C)cc1`, -3.17% (inactive). For the compound `COc1ccc(OC)c(-c2csc(NC(=O)C3=NNC(=O)CC3)n2)c1`, the max response is 9% (inactive). With `COc1ccc(CCNC(=O)CN2C(=O)COc3ccc(S(=O)(=O)N4CCCC4)cc32)cc1OC` the figure was -2.34% (inactive).

Take `COc1cc(NS(=O)(=O)c2ccc(NC(=S)NC(=O)c3ccc(Br)cc3)cc2)ncn1`: the max response is 0.589% (inactive). With `CC(C)C(=O)N1CC(=O)Nc2ccc(F)cc2C1c1ccc(F)cc1` (configuration not stated) the figure was 0.988% (inactive). With `Cc1ccc2[nH]c(=O)c(CN(C)S(=O)(=O)c3cccc4nonc34)cc2c1` the figure was -10.5% (inactive); with `O=C(CSc1nnc2ccccn12)c1ccccc1`, 49.5% (active); with `NS(=O)(=O)c1ccc(NC(=O)COC(=O)CCc2c[nH]c3ccccc23)cc1`, -3.16% (inactive).

`COc1ccc(C2(O)C(=O)Nc3ccccc32)cc1` (configuration not stated): the max response was -3.25% (inactive).

In the case of `C=CCNc1nc(C)nc(OC)n1`, the max response is -3.36% (inactive).

As to `COc1cc(OC)c2c(-c3cccc(-c4cccc(N)c4)c3)cc(=O)oc2c1`, the max response was -2.04% (inactive). Consider `Cc1ccc(NC(=S)NC(NC(=O)Cc2cccc3ccccc23)C(Cl)(Cl)Cl)cc1` (configuration not stated), for which the max response was -3% (inactive).

As to `O=C(O)c1ccc2c(=O)n3c(nc2c1)/C(=C/c1ccc(OC(F)F)cc1OC(F)F)CC3`, the max response is 1.3% (inactive).

On to `O=C(CC1SCCNC1=O)Nc1ccc(Cl)c(Cl)c1` (configuration not stated), for which the max response is 17.5% (inactive). Under `CN(CCc1ccccn1)C(=O)c1ccc(OC2CCN(CCc3ccccc3)CC2)cc1` stands 17% (active); under `O=c1oc(-c2ccccc2NS(=O)(=O)c2ccc(Cl)cc2)nc2ccccc12`, -0.333% (inactive); under `O=C(c1cccc(N2CCCC2=O)c1)N1CCOCC1`, -1.05% (inactive). With `O=C(NCC1CCN(Cc2ccccc2Cl)CC1)Nc1cccc(Cl)c1` the figure was 9.67% (inactive); with `Cc1cc(C)n2nc(SCC(=O)NC(=O)NCc3ccco3)nc2n1`, 3.86% (inactive); with `Cc1cc2nc(-c3ccc(NC(=O)c4cccnc4)cc3)oc2cc1C`, 32.1% (active). In the case of `O=C(CSCc1ccc(Cl)cc1)N1CCN(Cc2ccc3c(c2)OCO3)CC1`, the max response is 10.5% (inactive).

`O=C(Nc1ccccc1F)c1cc(S(=O)(=O)N2CCCCC2)cs1`: the max response was 13.9% (active). Under `COC(=O)c1c(C)oc(C)c1S(=O)(=O)Nc1ccc(C(C)C)cc1` stands -1.83% (inactive); under `COc1ccc(-n2nc(C(=O)Nc3cc(OC)c(OC)c(OC)c3)c3ccccc3c2=O)c(OC)c1`, 7.65% (inactive); under `COc1ccc2ccccc2c1CNCc1ccccn1`, 20.7% (active). As for `O=C(CCn1c(=S)[nH]c2cc3c(cc2c1=O)OCO3)NCc1ccc(Cl)cc1`, the max response was 12.5% (inactive). For `COc1ccc(OC)c(CCNC(=O)c2nn(C)c3c2CS(=O)(=O)c2ccccc2-3)c1`, the max response was -1.16% (inactive). As for `CN1C=CC=C/C1=C1\SC(=S)N(Cc2ccccc2)C1=O`, the max response was 3.74% (inactive). With `O=C(c1ccncc1)c1ccc([N+](=O)[O-])cc1` the figure was -4.87% (inactive); with `O=C(CSc1nnc(-c2c[nH]c3ccccc23)n1-c1ccc(F)cc1)NCc1ccco1`, 11.7% (active); with `Cc1cc(C)c(C#N)c(SCc2ccc3c(c2)OCO3)n1`, -2.14% (inactive). Under `COc1ccc(-c2cc(=O)oc3cc(OCC(=O)N[C@@H](Cc4c[nH]c5ccccc45)C(=O)O)ccc23)cc1` stands 0.573% (inactive).

For the compound `CC(C)=CCN1CCN(Cc2ccc(Oc3ncccn3)cc2)CC1CCO` (configuration not stated), the max response is -1.38% (inactive). For the compound `O=C(c1ccc(Br)o1)N1CCN(CCOc2ccccc2)CC1`, the max response was -3.01% (inactive). Under `COc1ccc(CN2CN(C3CCCC3)CSC2=S)cc1` stands 3.32% (inactive); under `C/C(=N\NC(=O)c1ccc(C)cc1)C1C(=O)c2ccccc2C1=O`, 23.4% (active); under `CC1CC(=O)N(CC(=O)Nc2cccc(Cl)c2)c2ccccc2S1(=O)=O` (configuration not stated), -1.52% (inactive). With `CC(=O)N1c2ccc(S(=O)(=O)N3CCCC(C(=O)Nc4cccc(Cl)c4)C3)cc2CC1C` (configuration not stated) the figure was -3.38% (inactive). With `CCOC(=O)C1CCN(C(=O)C2CCCN(S(=O)(=O)c3ccc(OC)c(Cl)c3)C2)CC1` (configuration not stated) the figure was -4.35% (inactive). Regarding `COc1ccc(-c2noc(-c3cccc(OC)c3OC)n2)cc1OC`, the max response is 36% (active). In the case of `O=C(Cc1c(F)cccc1Cl)Nc1ncc([N+](=O)[O-])s1`, the max response is 32.7% (active). With `CCOC(=O)C1(CCOC)CCN(Cc2cc3ccccc3s2)CC1` the figure was -0.534% (inactive); with `COc1ccc(C2/C=C\CN(Cc3ccco3)C(C)C(=O)N2Cc2ccc(F)cc2)cc1` (configuration not stated), 10.6% (inactive). On to `O=C(OCCN1C(=O)c2ccccc2C1=O)Oc1ccccc1`, for which the max response was -5.45% (inactive). With `CC(NC(=S)NNS(=O)(=O)c1ccc(C(C)(C)C)cc1)c1ccccc1` (configuration not stated) the figure was -3.09% (inactive); with `CC(C)N1C(=O)C2C(C(=O)NC3CCCCC3)C3C=CC2(O3)C1C(=O)NC1CCCC1` (configuration not stated), -1.06% (inactive).

As to `CC(=O)Oc1cccc(C(=O)Nc2ccccc2NC(=O)c2cccc(OC(C)=O)c2)c1`, the max response is 4.65% (inactive). With `Cn1c2c(c(=O)n(C)c1=O)C(c1cccc([N+](=O)[O-])c1)Nc1ccccc1O2` (configuration not stated) the figure was -1.06% (inactive). Take `COc1ccc(C2=Nn3c(nnc3-c3ccccc3O)SC2)cc1`: the max response was 38.9% (active). Under `S=C1NC(c2ccccc2)=NCN1c1ccc(Br)cc1` stands 11.3% (inactive); under `O=C(c1ccco1)N1CCN(C(=O)C2c3ccccc3Oc3ccccc32)CC1`, 12.3% (active). With `COc1ccc(S(=O)(=O)N2CCN(C(=O)N(C)C)C2C)cc1` (configuration not stated), the max response is -6.24% (inactive). As for `COc1ccc(CCNC(=O)c2cnc(Cl)c(Cl)c2)cc1`, the max response was 6.51% (inactive).

In the case of `Cc1ccc(S(=O)(=O)N2CCC3(CC2)OCCO3)c(C)c1`, the max response is -3.35% (inactive). In the case of `OC(COc1ccc(Br)cc1)CN1CCCC1` (configuration not stated), the max response was -1.85% (inactive).

For `CCOc1ccc(N/C(N)=N/c2nc(C)c(C)c(=O)[nH]2)cc1`, the max response is 0.863% (inactive). Under `CC(=O)c1ccc(NC(=O)CSC(=S)N2CCCC2)cc1` stands 20.5% (active). With `COc1ccc(-c2noc(CNC(=O)C(C)Oc3ccccc3)n2)cc1` (configuration not stated) the figure was 0.411% (inactive). Consider `CCNC(=O)CC1C(=O)N(c2ccc(OC)cc2)C(=O)N1CCOC` (configuration not stated), for which the max response was -2.06% (inactive). With `COc1ccc(/C=N/Nc2ncnc3sc4c(c23)CCCC4)cc1O` the figure was 27.5% (active). Under `Cc1ccc(NC(=S)N(CCCN2CCCC2)Cc2cccn2Cc2ccc(Cl)cc2)cc1` stands -7.32% (inactive); under `CCc1ccc(CN(C)C(=O)C2CCC(=O)N(Cc3cccc(OC)c3)C2)nc1` (configuration not stated), 4.36% (inactive). Under `COC(=O)CSc1nc2c(c(C3CC=CCC3)c1C#N)CCC2` (configuration not stated) stands -1.01% (inactive); under `CCOc1ccc(C2NC(=S)NC3=C2CCc2ccccc23)cc1` (configuration not stated), 54.2% (active).

Regarding `CC(C)C(OC(=O)c1cccs1)C(=O)NC1CCCCC1` (configuration not stated), the max response was -1.99% (inactive).

For `CC(=O)Nc1ccc(Oc2ccc3c(c2)C(=O)NC3=O)cc1`, the max response is -1.54% (inactive). Under `Cc1cc(C)c(S(=O)(=O)c2ccc(F)cc2C)c(=O)[nH]1` stands 0.432% (inactive). Under `COc1ccc2[nH]c(=O)c(CN(Cc3cccnc3)S(=O)(=O)c3ccccc3F)cc2c1` stands -2.1% (inactive).

Take `O=C(CSc1n[nH]c(=O)n1-c1ccccc1)Nc1ccccc1C(F)(F)F`: the max response was -2.47% (inactive).

With `CCCCOc1ccc(CSC(=N)N)cc1[N+](=O)[O-]`, the max response was -3.27% (inactive).

Regarding `CN(C(=O)c1ccno1)c1nnc(-c2cccnc2)s1`, the max response was 7.05% (inactive). With `CCC1CCc2c(sc(NC(C)=O)c2C#N)C1` (configuration not stated) the figure was 14.2% (active). Consider `COc1ccc2c(c1)N(C)/C(=C1/SC(=S)N(NC(C)=O)C1=O)S2`, for which the max response was 5.97% (inactive). Under `O=C(Nc1cccc(F)c1)NC1CCCCCCC1` stands 52.8% (active); under `COc1ccc(/C=C2\SC(=N)N(c3ccc(F)cc3)C2=O)cc1`, -4.26% (inactive); under `O=C(CN1CCN(c2nc(-c3ccccc3)cs2)CC1)NCc1ccc2c(c1)OCO2`, -2.7% (inactive).

For the compound `COc1ccc(CCCc2nnc(SCc3nc4ccccc4c(=O)[nH]3)n2C)cc1`, the max response was 1.63% (inactive).
